Activity change, negative = inhibition data for 75 compounds are collected here from PubChem BioAssay AID652062 (Broad Institute, 2013).

Hit rate of the full screen: of about 1,400 compounds, about 1,100 (79%) were called active.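 The calls were made as follows: active = fitted half-maximal concentration of a falling signal no higher than twice the top valid dose in every test run; inconclusive = runs disagree, or flat partial inhibition, or poor fit; inactive = every run inactive: flat, wrong direction, or potency beyond limit.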 So high a share suggests a set chosen from earlier hits. Not all results are given here. Entries with a potency or affinity are not part of this list.

The test can be described thus: HIV-1 AD8 envelope cell-cell fusion blockers – cherry-pick, dose response (AID 652062). The note with it: HeLa-AD8 Env / CEM-CCR5 cell fusion, luciferase; at 35 µM (top of the series) unless noted.
As to `C[C@H]1CN([C@@H](C)CO)S(=O)(=O)c2ccc(-c3cccc(F)c3)cc2O[C@H]1CN(C)S(=O)(=O)c1ccccc1`, the activity change, negative = inhibition is -18.9%.

In the case of `CCOC(=O)C(C)Oc1cccc2c(=O)n(CC(=O)NCCc3ccc(OC)c(OC)c3)ccc12` (stereo not given), the activity change, negative = inhibition came to 3.5%.

Turning to `CC(C)(C)c1ccc(-n2ncc3c2CCCC3NC(=O)CN2CCCC2=O)cc1` (stereo not given), the activity change, negative = inhibition is -53.4%.

For the compound `c1ccc(CSc2nnc([C@@H]3CCCN3)o2)cc1`, the activity change, negative = inhibition is 25%.

For `Cc1ccccc1S(=O)(=O)NC(=O)C1(C)CCN1C(=O)CCc1ccc(Cl)cc1Cl` (stereo not given), the activity change, negative = inhibition is -6.19%.

Consider `C[C@H](CO)N1C[C@H](C)[C@H](CN(C)Cc2ccccc2)Oc2c(NC(=O)Nc3ccc4c(c3)OCO4)cccc2C1=O`, for which the activity change, negative = inhibition was 19.6% [at 16 µM].

With `CNC[C@H]1Oc2c(NC(=O)Nc3ccc(C(F)(F)F)cc3)cccc2C(=O)N([C@@H](C)CO)C[C@H]1C`, the activity change, negative = inhibition was determined as 50.6%.

For the compound `CC(C)CC#Cc1ccc2c(c1)O[C@@H](CN(C)C(=O)C1CCCCC1)[C@H](C)CN([C@@H](C)CO)S2(=O)=O`, the activity change, negative = inhibition is -88.1%.

In the case of `CCOc1ccc2c(c1)-c1c(ssc1=S)C(C)(C)N2C(=O)c1ccco1`, the activity change, negative = inhibition was -10.3%.

With `COc1cc(OC)cc(C(=O)N[C@H](C(=O)NCCc2c[nH]c3ccccc23)C(C)C)c1`, the activity change, negative = inhibition is -23.6%.

On to `C[C@H]1CN([C@@H](C)CO)C(=O)Cc2cc(N(C)C)ccc2O[C@H]1CN(C)Cc1ccc(Cl)c(Cl)c1`, for which the activity change, negative = inhibition was determined as 15.3%.

For the compound `C[C@H]1CN([C@@H](C)CO)C(=O)c2cc(NS(C)(=O)=O)ccc2O[C@@H]1CN(C)Cc1ccc(Cl)c(Cl)c1`, the activity change, negative = inhibition was 37.5%.

For `C[C@@H]1CN([C@@H](C)CO)C(=O)c2cccc(NS(=O)(=O)c3ccc(F)cc3)c2O[C@@H]1CN(C)Cc1ccc(-c2ccccc2)cc1`, the activity change, negative = inhibition is 44.3% [at 16 µM].

For `Cn1cc(S(=O)(=O)N2CCOCC2)cc1C(=O)Nc1cccc(Cl)c1`, the activity change, negative = inhibition is -9.96%.

As for `COc1ccc(-c2nn(C)c(=O)c3ccccc23)cc1NC(=O)Cn1nc(C)c2ccccc2c1=O`, the activity change, negative = inhibition was found to be 6.7%.

For `Cc1cc(C(C)(C)C)oc1C(=O)N(CC(=O)NC1CCCC1)Cc1ccc(Cl)cc1`, the activity change, negative = inhibition was -9.64%.

`Cc1ccccc1-n1c(=O)c2ccccc2n2cnnc12`: the activity change, negative = inhibition came to 40.3%.

As for `CCOC(=O)C1CCN(C(=O)c2ccc3c(c2)C(=O)N(c2ccccc2C)C3=O)CC1`, the activity change, negative = inhibition turned out to be 68.2%.

In the case of `CCN(CC)CCN(C(=O)c1cc(Cl)sc1Cl)c1nc2cc3c(cc2s1)OCO3`, the activity change, negative = inhibition was determined as 54.2%.

As for `O=C(NCC[C@@H]1CC[C@@H](NS(=O)(=O)c2ccccc2F)[C@@H](CO)O1)c1ccc(F)cc1`, the activity change, negative = inhibition is 36%.

With `Cc1nc2sc(C(c3ccco3)N3CCC(Cc4ccccc4)CC3)c(O)n2n1` (stereo not given), the activity change, negative = inhibition was 111%.

Take `O=C(CNC(=O)c1cccc(-n2cccc2)c1)Nc1ccccc1Br`: the activity change, negative = inhibition came out at 4.51%.

For the compound `Nc1nonc1C(=O)NCCNCc1c(OCc2ccccc2F)ccc2ccccc12`, the activity change, negative = inhibition came to 10.1%.

`O=C(CCNC(=O)c1ccc(Br)cc1)NNC(=O)COc1ccccc1F`: the activity change, negative = inhibition came out at 9.15%.

Take `O=C(Nc1cc(Cl)cc(Cl)c1)C(c1ccccc1)N1CCCCC1` (stereo not given): the activity change, negative = inhibition was -7.46%.

As for `C[C@H]1CN([C@@H](C)CO)C(=O)c2ccccc2-c2ccccc2CO[C@H]1CN(C)S(=O)(=O)c1ccccc1C#N`, the activity change, negative = inhibition is 30.6%.

On to `CCN1CCN(S(=O)(=O)c2ccc(Cl)c(C(=O)Nc3ccccc3N3CCCC3)c2)CC1`, for which the activity change, negative = inhibition worked out at 48.8%.

As to `CO[C@@H]1CN(C)C(=O)c2cc(NC(=O)Nc3ccc(Cl)cc3)ccc2OC[C@H](C)N(C)C[C@H]1C`, the activity change, negative = inhibition is -19.7%.

As for `C[C@@H]1CN([C@H](C)CO)C(=O)c2cc(C#Cc3ccncc3)cnc2O[C@@H]1CN(C)S(=O)(=O)c1ccccc1F`, the activity change, negative = inhibition is -27%.

As for `C[C@H](CO)N1C[C@H](C)[C@H](CN(C)S(=O)(=O)c2ccc(C#N)cc2)Oc2ncc(/C=C/c3ccccc3)cc2C1=O`, the activity change, negative = inhibition came to 16.9% [at 16 µM].

Regarding `S=c1nc[nH]c2c1[nH]c1ccc(Cl)cc12`, the activity change, negative = inhibition was found to be 149%.

On to `N#Cc1ccc(CSc2nnc(COc3ccccc3)n2-c2ccccc2)cc1`, for which the activity change, negative = inhibition was 7.17%.

Regarding `C[C@H]1CN([C@@H](C)CO)C(=O)c2cc(NS(=O)(=O)c3ccc(F)cc3)ccc2O[C@H]1CN(C)S(=O)(=O)c1ccc(F)cc1`, the activity change, negative = inhibition is 7.89%.

As for `CCCNC(=O)C[C@H]1C[C@H]2c3cc(NC(=O)Cc4ccncc4)ccc3O[C@H]2[C@H](CO)O1`, the activity change, negative = inhibition was -15.2%.

For `CCCNC(=O)C[C@H]1C[C@H]2c3cc(NC(=O)CN(C)C)ccc3O[C@H]2[C@H](CO)O1`, the activity change, negative = inhibition was -19.9% [at 16 µM].

Take `CCCNC(=O)C[C@@H]1C[C@@H]2c3cc(NC(=O)CN(C)C)ccc3O[C@@H]2[C@H](CO)O1`: the activity change, negative = inhibition was found to be 48.2%.

In the case of `CCCNC(=O)C[C@@H]1C[C@@H]2c3cc(NC(=O)Cc4ccncc4)ccc3O[C@@H]2[C@H](CO)O1`, the activity change, negative = inhibition is -27.5%.

As to `C[C@@H]1CN([C@@H](C)CO)C(=O)Cc2cc(NC(=O)c3ccncc3)ccc2O[C@H]1CN(C)Cc1ccc(Cl)c(Cl)c1`, the activity change, negative = inhibition is -39.7%.

With `C[C@H]1CN([C@@H](C)CO)C(=O)Cc2cc(N(C)C)ccc2O[C@H]1CN(C)CC1CC1`, the activity change, negative = inhibition turned out to be 11.8%.

Take `C[C@H](CO)N1C[C@H](C)[C@@H](CN(C)CC2CC2)Oc2ccc(NS(C)(=O)=O)cc2CC1=O`: the activity change, negative = inhibition is 4.33%.

For `Nc1ccc(S(=O)(=O)c2ccc(N3CCOCC3)c(N)c2)cc1`, the activity change, negative = inhibition is -17.7%.

As for `COc1ccccc1-c1ccc2c(c1)O[C@H](CN(C)S(=O)(=O)c1ccccc1)[C@H](C)CN([C@H](C)CO)S2(=O)=O`, the activity change, negative = inhibition worked out at 18.5%.

As for `Cc1ccc(S(=O)(=O)N(C)C[C@H]2Oc3cc(-c4cccc(F)c4)ccc3S(=O)(=O)N([C@H](C)CO)C[C@H]2C)cc1`, the activity change, negative = inhibition was -33.7%.

Consider `COc1ccc2c3c(n(C)c2c1)[C@@H](CO)N(C(=O)C1CCOCC1)CC31CCN(Cc2cccc(F)c2)CC1`, for which the activity change, negative = inhibition was -3.19%.

With `COc1ccc2c3c([nH]c2c1)[C@@H](CO)N(C(=O)Nc1cccc(F)c1)CC31CCN(S(=O)(=O)c2ccccc2)CC1`, the activity change, negative = inhibition is -99.7%.

In the case of `COc1ccc2c3c([nH]c2c1)[C@H](CO)N(C(=O)Nc1cccc(F)c1)CC31CCN(S(=O)(=O)c2ccccc2)CC1`, the activity change, negative = inhibition was -57.4%.

For `COc1ccc2c3c(n(C)c2c1)[C@@H](CO)N(C(=O)Nc1ccc(F)cc1)CC31CCN(Cc2cccc(F)c2)CC1`, the activity change, negative = inhibition was -2.46%.

Consider `CC1(C(=O)NCc2ccc3c(c2)OCO3)CCN1Cc1csc2ccccc12` (stereo not given), for which the activity change, negative = inhibition was -11%.

For the compound `CCNC1CCC(Nc2ccnc3cc(Cl)ccc23)CC1` (stereo not given), the activity change, negative = inhibition is -25.4%.

As for `CCCCCCc1nc2ccccc2c(=O)n1NC(=O)c1c(O)c2c(n(CC(C)C)c1=O)CCCC2`, the activity change, negative = inhibition is -7.39%.

Regarding `COc1ccc(OCC(=O)Nc2cc(-c3nn(C)c(=O)c4ccccc34)ccc2OC)cc1`, the activity change, negative = inhibition is -23.3%.

Take `COc1ccc(-c2nn(C)c(=O)c3ccccc23)cc1NC(=O)COc1ccccc1`: the activity change, negative = inhibition is -10.9%.

Regarding `CS(=O)(=O)Nc1ccc2c(c1)[C@H]1C[C@@H](CC(=O)NCCN3CCCCC3)O[C@@H](CO)[C@H]1O2`, the activity change, negative = inhibition is 21%.

On to `CN(C)C(=O)C[C@H]1C[C@@H]2c3cc(NS(=O)(=O)c4ccc(F)cc4)ccc3O[C@@H]2[C@@H](CO)O1`, for which the activity change, negative = inhibition is -6.58%.

For `CS(=O)(=O)Nc1ccc2c(c1)[C@H]1C[C@H](CC(=O)N3CCc4ccccc4C3)O[C@H](CO)[C@H]1O2`, the activity change, negative = inhibition was -8.56%.

As to `CN(C)C(=O)C[C@@H]1C[C@@H]2c3cc(NS(=O)(=O)c4ccc(F)cc4)ccc3O[C@@H]2[C@@H](CO)O1`, the activity change, negative = inhibition worked out at 8.4%.

For the compound `CS(=O)(=O)Nc1ccc2c(c1)[C@@H]1C[C@@H](CC(=O)N3CCc4ccccc4C3)O[C@H](CO)[C@@H]1O2`, the activity change, negative = inhibition worked out at 41.9%.

As for `O=C(C[C@@H]1C[C@H]2c3cc(NC(=O)Nc4ccc(F)cc4)ccc3O[C@H]2[C@H](CO)O1)NCC1CC1`, the activity change, negative = inhibition is 49.9%.

For `CN1CCN(C(=O)C[C@H]2C[C@@H]3c4cc(NS(C)(=O)=O)ccc4O[C@@H]3[C@H](CO)O2)CC1`, the activity change, negative = inhibition is -46%.

For `O=C(Nc1ccc(F)cc1)Nc1ccc2c(c1)[C@@H]1C[C@H](CC(=O)N3CCCCC3)O[C@H](CO)[C@@H]1O2`, the activity change, negative = inhibition was -21.7%.

Regarding `O=C(Nc1ccc(F)cc1)Nc1ccc2c(c1)[C@@H]1C[C@H](CC(=O)N3CCCCC3)O[C@@H](CO)[C@@H]1O2`, the activity change, negative = inhibition is -7.88%.

For the compound `COc1cccc(S(=O)(=O)Nc2ccc3c(c2)[C@H]2C[C@H](CC(=O)NCc4ccc(Cl)cc4)O[C@@H](CO)[C@H]2O3)c1`, the activity change, negative = inhibition was 0.353%.

Turning to `O=C(C[C@H]1C[C@@H]2c3cc(NC(=O)Nc4ccc(F)cc4)ccc3O[C@@H]2[C@@H](CO)O1)NCC1CC1`, the activity change, negative = inhibition was -36.8%.

Consider `CN(C)CC(=O)Nc1ccc2c(c1)[C@H]1C[C@H](CC(=O)NCc3cccc(F)c3)O[C@@H](CO)[C@H]1O2`, for which the activity change, negative = inhibition is -1.18%.

In the case of `COCCNC(=O)C[C@@H]1C[C@H]2c3cc(N(C)C)ccc3O[C@H]2[C@@H](CO)O1`, the activity change, negative = inhibition is -37%.

In the case of `O=C(C[C@H]1C[C@H]2c3cc(NS(=O)(=O)c4ccc(F)cc4)ccc3O[C@H]2[C@@H](CO)O1)NCc1ccccc1F`, the activity change, negative = inhibition stood at 28%.

As to `O=C(C[C@@H]1C[C@H]2c3cc(NC(=O)C4CCOCC4)ccc3O[C@H]2[C@H](CO)O1)NCc1ccccc1F`, the activity change, negative = inhibition was determined as 10.9%.

Turning to `O=C(C[C@H]1C[C@@H]2c3cc(NC(=O)C4CCOCC4)ccc3O[C@@H]2[C@@H](CO)O1)NCc1ccccc1F`, the activity change, negative = inhibition is -7.12%.

`O=C(C[C@@H]1C[C@@H]2c3cc(NC(=O)C4CCOCC4)ccc3O[C@@H]2[C@H](CO)O1)NCc1ccccc1F`: the activity change, negative = inhibition was found to be 23.2%.

For `Cc1ccc(S(=O)(=O)N(C)C[C@H]2Oc3cc(C4=CCCC4)ccc3S(=O)(=O)N([C@H](C)CO)C[C@H]2C)cc1`, the activity change, negative = inhibition is -41.2%.

In the case of `COc1ccc(S(=O)(=O)N(C)C[C@H]2Oc3cc(C4=CCCC4)ccc3S(=O)(=O)N([C@@H](C)CO)C[C@H]2C)cc1`, the activity change, negative = inhibition was determined as 5.51%.

In the case of `COc1cccc(/C=N/NC(=O)CC2C(=O)NN=C2C)c1O` (stereo not given), the activity change, negative = inhibition is -20%.

For `COc1ccc(CCCC(=O)NCCc2ccccc2)c(C)c1`, the activity change, negative = inhibition was 7.11%.

In the case of `CCCNC(=O)C[C@@H]1C[C@H]2c3cc(NC(=O)Cc4ccncc4)ccc3O[C@H]2[C@@H](CO)O1`, the activity change, negative = inhibition was 10.9% [at 30 µM].

As to `CCCNC(=O)C[C@@H]1C[C@@H]2c3cc(NC(=O)Cc4ccncc4)ccc3O[C@@H]2[C@@H](CO)O1`, the activity change, negative = inhibition is -32.8% [at 30 µM].
